# Compounds with a hit are over-represented: about 21% of the library has one in this group of screens.
# Pf growth 96h = Primary qHTS for delayed death inhibitors of the malarial parasite plastid, 96 hour incubation | AID 504834, 2011 | P. falciparum luciferase reporter growth, 96 h | 320,000 compounds, 6.9% hits | Potency, µM (doses to about 28.7 µM), inactives show top-dose activity change, negative = inhibition, most hits filed as inhibitors; also: potency is read from the fitted curve at half-maximal effect; % is scaled to controls: 0 for no effect and ±100 for the full control effect
#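 Two-generation exposure (96 h) targets delayed-death phenotype. Reporter parasites carrying integrated firefly luciferase, in red cells at 2% hematocrit and 0.05% parasitemia final, kept at 37 C, 5% CO2; luminescence loss indicates inhibition.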
# Pf growth 48h = Primary qHTS for delayed death inhibitors of the malarial parasite plastid, 48 hour incubation; P. falciparum luciferase growth in erythrocytes, 48 h; Potency, µM (doses to about 28.7 µM), inactives show at the top dose activity change, negative = inhibition, hits mostly inhibitors; 310,000 compounds, 5.9% hits; also: potency is read from the fitted curve at half-maximal effect; % is scaled to controls: 0 for no effect and ±100 for the full control effect
#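 Erythrocytes infected with P. falciparum carrying an integrated firefly luciferase reporter (2% hematocrit, 0.1% parasitemia final) were exposed to compounds in RPMI 1640 with 0.5% Albumax at 37 C, 5% CO2. Growth inhibition was scored as reduced luminescence.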
# Cycloheximide cs = Cycloheximide Counterscreen for Small Molecule Inhibitors of Shiga Toxin. 300,000 compounds, 12% hits. cell reporter, cycloheximide protein synthesis inhibition counterscreen. max response, %; in the data active = max response mostly above about 13%, no sharp cut-off; inactive = mostly below about 14%; also: read at 38.3 µM for the half of the compounds with a filed dose; 0% is about no effect
# SARS PLP yeast = qHTS of Yeast-based Assay for SARS-CoV PLP | S. cerevisiae expressing SARS-CoV PLpro, growth rescue | Potency, µM (highest dose often 32.9 µM), inactives show top-dose activity, positive = growth rescue, usual class: activators | 330,000 compounds, 0.19% hits | AID 485353, 2010; calls by dose curve; also: potency is read from the fitted curve at half-maximal effect; 0% is about no effect; nearly all actives have a fitted effect of over 55% in size
# NS1 inh = qHTS Assay for Inhibitors of Influenza NS1 Protein Function | 270,000 compounds, 0.4% hits | Potency, µM (highest dose often 46.1 µM), without a hit: top-dose activity, positive = more growth; calls by dose curve; also: potency is read from the fitted curve at half-maximal effect; actives are rising curves; nearly all actives have a fitted effect of over 50% in size
#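 In this qHTS, NS1 from influenza A is expressed in budding yeast, where it slows growth. Cells are switched from glucose to 2% galactose medium (pH 6.0, -URA), treated with compound, and growth recovery is read at OD600.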
# Shiga toxin inh = A qHTS for Small Molecule Inhibitors of Shiga Toxin | Vero cells, Shiga toxin protein synthesis inhibition reporter | 290,000 compounds, 9.2% hits | inhibition, % at 38.7 µM; in the data active = inhibition mostly above about 28%, no sharp cut-off; inactive = mostly below about 43%; also: 0% is about no effect
# An asterisk follows results filed as active; i = inactive; ? = inconclusive; . = no result shown; [ ] = another dose, or the depositor's remark. Unless noted, calls follow the shape of the dose curve; as a rule, active = well fitted inhibition curve with a large enough effect; inconclusive = small, poorly fitted or top-dose-only effect, or another doubt; inactive = no such curve, though single readings can be large or run the other way.
SMILES,Pf growth 96h,Pf growth 48h,Cycloheximide cs,SARS PLP yeast,NS1 inh,Shiga toxin inh
CC(C)c1ccc(NC(=O)CSc2nc(=O)n(CCCN3CCOCC3)c3c2CCC3)cc1,?,-12.8%,.,2.8%,.,.
COc1ccc(CCC(C)NCC2CCCCC2)cc1 (stereo unspecified),13.1µM*,?,0.4,-16.1%,-6.8%,-14.6
O=S(=O)(c1ccccc1)c1nc(-c2ccco2)oc1NCc1ccccc1,8.28µM*,.,9.0,6.9%,2.6%,15.0
CN(C)c1ccc(/C=C2\SC(=O)N(CC(O)Cn3c4ccccc4c4ccccc43)C2=O)cc1 (stereo unspecified),-1.5%,?,1.3,-21.9%,4.3%,-6.6
Cc1cccc(C(=O)N2CCCC(N3CCN(Cc4ccc5c(c4)OCO5)CC3)C2)n1 (stereo unspecified),?,0.0%,24.7*,3.3%,0.3%,35.2
COC(=O)c1ccc(N2CCN(C(=O)C3CC3)CC2)c([N+](=O)[O-])c1,?,6.4%,0.7,-0.3%,1.0%,-1.6
Clc1ccc(C(Cn2ccnc2)OCc2csc3c(Cl)cccc23)c(Cl)c1 (stereo unspecified),2.62µM*,1.04µM*,.,.,.,.
CCN(CC(=O)Nc1c(F)cccc1F)C(=O)CCNC(=O)c1ccco1,14.1%,?,.,0.2%,.,.
COC(=O)c1ccc(N2CCN(CC(=O)c3ccc(-c4ccccc4)cc3)CC2)c([N+](=O)[O-])c1,?,11.7µM*,85.2*,-8.2%,-58.6%,59.7*
CCCN(N=Nc1cccc([N+](=O)[O-])c1)c1cccc([N+](=O)[O-])c1,.,-22.6%,-4.9,-4.3%,4.8%,-11.9
CCCCNC(=O)C1(NC(=O)Nc2ccc(C)cc2)CCCCC1,1.0%,0.0%,20.6,1.2%,.,25.0
COc1ccccc1NC(=O)C(C)OC(=O)Cc1ccsc1 (stereo unspecified),14.2%,8.8%,.,0.3%,.,.
COc1ccccc1NS(=O)(=O)c1cc([N+](=O)[O-])ccc1N/N=C/c1c[nH]c2ccccc12,.,?,0.5,-1.5%,4.1%,-13.7
COc1ccc2[nH]c(S(=O)Cc3ncc(C)c(OC)c3C)nc2c1 (stereo unspecified),5.86µM*,.,8.9,-12.3%,-94.0%,3.9
Cc1cc(C)c(OCC(=O)N(Cc2ccccc2)C2CCS(=O)(=O)C2)c(C)c1 (stereo unspecified),?,?,-3.0,1.0%,0.8%,1.4
CCCNC(=O)c1ccc(C)c(NC(=O)C2=C(C)OCCS2)c1,42.0%,-5.1%,-0.6,1.9%,1.6%,-7.0
Cc1ccc(N2C(=O)NC(=O)C(CCc3ccccn3)(Cc3cccc(Cl)c3Cl)C2=O)cc1 (stereo unspecified),2.33µM*,-15.2%,-1.9,14.0%,-9.5%,13.0
COc1ccc(S(=O)(=O)Nc2ccc(N3CCOCC3)cc2)cc1[N+](=O)[O-],-16.8%[5.75 µM],-11.7%,5.3,-0.3%,6.7%,-9.5
CCCCCCNC(=O)N[C@H](Cc1ccc(O)cc1)C(=O)NCCC[C@H]1CN2C(=NC[C@H]2CCC)N1CC1CCC1,2.94µM*,7.38µM*,-1.7,-1.2%,-51.3%,17.0
COc1ccc(CCC(C)NCc2cc(OC)cc(OC)c2)cc1 (stereo unspecified),6.4%,-22.2%,8.0,-2.8%,-9.0%,-11.6
O=S(=O)(c1ccccc1)N1CCN(c2cc(-c3ccccc3)nc3ncnn23)CC1,?,?,-3.3,1.5%,-18.7%,10.2
COc1ccc2[nH]c(S(=O)Cc3ncc(C)c(OC)c3C)nc2n1 (stereo unspecified),8.49µM*,9.53µM*,.,.,.,.
NC(=O)C1CCN(c2oc(-c3ccc(F)cc3)nc2S(=O)(=O)c2ccccc2)CC1,?,10.4µM*,.,-26.1%,.,.
Nc1ncnc2c1C(c1ccccc1)c1c(ccc3ccccc13)O2 (stereo unspecified),.,.,.,-8.7%,.,.
COC(=O)[C@H](C)NC(=O)NCc1ccccc1,4.8%,6.9%,-2.5,0.4%,-1.7%,-8.4
SMILES,Pf growth 96h,Pf growth 48h,Cycloheximide cs,SARS PLP yeast,NS1 inh,Shiga toxin inh
O=C(N/N=C/c1ccc[nH]1)c1ccccc1[N+](=O)[O-],?,15.9%,-4.2,7.5%,5.0%,-2.3
O=C(COc1ccc(Cl)cc1Cl)NNC(=O)c1cccnc1,14.2%,?,13.7,1.2%,4.1%,25.5
COc1ccc(C2(CCN)CC(C)N(C)CC2C)cc1 (stereo unspecified),1.65µM*,0.0%,-1.4,3.6%,5.8%,11.6
O=C(CCCn1c(=S)[nH]c2ccsc2c1=O)Nc1ccc2c(c1)OCCO2,-10.1%,113.0%,39.0*,0.9%,.,98.4*
CN(N=Nc1cccc([N+](=O)[O-])c1)c1cccc([N+](=O)[O-])c1,94.7%,44.6%,33.3*,-3.7%,.,108.8*
Cc1cccc(C(=O)OCC(=O)c2c(C)[nH]c3ccccc23)c1O,89.9%,29.2%,.,5.4%,.,.
N#C/C(=C/c1ccccc1[N+](=O)[O-])c1nc(C2CC2)cs1,i,83.1%,24.8*,-27.9%,-16.9%,42.6
CC(=O)Nc1nnc(Cc2c[nH]c3ccccc23)s1,i,-60.3%,2.0,4.5%,.,22.2
N/C(=N\OC(=O)COc1ccc(Cl)cc1)c1cccnc1,36.3%,42.2%,15.2*,-16.4%,0.5%,62.2*
O=P(Oc1ccccc1)(Oc1ccccc1)C(Nc1ccccc1)c1ccccc1 (stereo unspecified),1.65µM*,?,-3.6,-20.2%,2.4%,-9.3
O=C(c1cccnc1)N1CCN(Cc2ccc3c(c2)OCO3)CC1,4.15µM*,12.3%,-3.8,4.7%,2.2%,-7.4
CC(Sc1nnc(C2CC2)n1C1CC1)C(=O)c1ccc(Br)cc1 (stereo unspecified),?,-11.3%,.,1.8%,.,.
COc1ccc(-c2cc(=O)oc3cc4occ(C)c4cc23)cc1,0.828µM*,?,0.6,-1.7%,1.6%,-14.6
CNC(=O)COC(=O)[C@@H](Nc1ccc(S(=O)(=O)N2CCOCC2)cc1[N+](=O)[O-])C(C)C,0.0%,-2.8%,6.5,-4.5%,-4.5%,-6.6
Fc1ccc(CO/N=C2\CCCc3nonc32)cc1,11.2%,28.3%,26.5,0.1%,.,61.4
O=c1[nH]nc(Sc2ncnc3sccc23)n1CCc1ccccc1,9.28µM*,10.4µM*,-2.0,0.0%,-3.7%,-9.8
Cc1ccc(C2(O)CC(C)N(C)CC2C)cc1 (stereo unspecified),?,3.8%,14.2,4.0%,6.2%,-7.7

# High-throughput results deposited in PubChem BioAssay by National Center for Advancing Translational Sciences (NCATS).
